Assay results as given in PubChem BioAssay AID687001 (Broad Institute, 2013).
Measured potencies and affinities stand elsewhere. Unmarked numbers belong to inactive results.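 Rule for the calls: active = signal-lowering compounds whose fitted half-maximal concentration is at or below twice the top tested dose in every run; inconclusive = runs disagree, flat 30 to 70% inhibition, or poor curve fit; inactive = the rest.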

Each compound was assayed against Protein S100-A4 (Homo sapiens) (UniProt P26447) (assay: human S100A4 peptide interaction inhibition curves – biochemical, fluorescence polarization, cherry-picked hits, dose response (AID 687001;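 note: 0% = DMSO neutral control wells and -100% = TFP positive control wells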)). Conditions: FP, S100A4/TAMRA-myosin IIA peptide binding; series mostly up to 11 µM; activity change, negative = inhibition: at the top concentration.
Sequence of Protein S100-A4 (Homo sapiens) (P26447 whole entry, looked up): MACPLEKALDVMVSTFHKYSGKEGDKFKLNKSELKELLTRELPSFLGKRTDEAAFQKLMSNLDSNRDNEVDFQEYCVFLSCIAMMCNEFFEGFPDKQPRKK

Row | Compound | activity change, negative = inhibition
1 | CC(C)(C)c1cc(CCC(=O)N2CCC2)cc(C(C)(C)C)c1O | -0.818%
2 | CC(C)NC(=O)N(C)C[C@@H]1Oc2cc(-c3ccncc3)ccc2S(=O)(=O)N([C@H](C)CO)C[C@H]1C | -0.107%
3 | CCC(=O)N(C)C[C@H]1Oc2ncc(-c3ccc(C(=O)N(C)C)cc3)cc2C(=O)N([C@@H](C)CO)C[C@H]1C | 3.86%
4 | CCc1ccc(C(=O)NNC(=O)c2cccc(N3C(=O)CCC3=O)c2)cc1 | 1.21%
5 | Cc1cc(=O)n2nc(N3CCC(C(=O)NCc4ccccc4)CC3)sc2n1 | 13.9%
6 | Cc1cc(C(=O)NC2CCCN(Cc3ccc(Cl)cc3)C2)n(C)n1 (stereo unspecified) | -0.775%
7 | CO[C@H]1CN(C)C(=O)c2ccc(NS(=O)(=O)c3ccccc3)cc2OC[C@H](C)N(Cc2cccnc2)C[C@@H]1C | 0.753%
8 | Cc1ccc(S(=O)(=O)N2CCOCC2)cc1NC(=O)COC(=O)Cc1cccs1 | -1.47%
9 | CC(NC(=O)C(=O)NCc1cccs1)c1ccccc1 (stereo unspecified) | -3.94%
10 | CC(=O)Nc1ccc2nsnc2c1 | -2.33%
11 | Nc1cc(-c2ccncc2)c[nH]c1=O | -2.72%
12 | O=C(C[C@@H]1C[C@H]2c3cc(NS(=O)(=O)c4ccccc4)ccc3O[C@H]2[C@@H](CO)O1)N1CCOCC1 | 2.46%
13 | COc1ccc(C)c2sc(N(CCN(C)C)C(=O)c3ccc4ccccc4c3)nc12 | -1.89%
14 | CCS(=O)(=O)Nc1ccc2c(c1)C(=O)N(C)C[C@@H](OC)[C@@H](C)CN(C(C)=O)[C@H](C)CO2 | -0.437%
15 | CCCNC(=O)c1ccc2c(c1)nc(C)n2-c1cccc(C)c1 | 7.13%
16 | C[C@@H]1CCCCO[C@@H](CN(C)C(=O)C2CCCCC2)[C@@H](C)CN([C@H](C)CO)C(=O)c2cc(NC(=O)CCCCCC(=O)Nc3ccccc3N)ccc2O1 | 5.83% [at 10 µM]
